Rows were chosen to be rich in hits. Some 4.7% of all compounds tested hit in one or more screens of this group.
PABP1 MLLE inh: blocks PAM2 peptide binding to the PABP1 MLLE domain; 360,000 compounds, 0.36% hits; inhibition, % at 20 µM; P11940; GST-MLLE / FITC-PAM2 fluorescence polarization; in the data active = inhibition above about 35%, passing the limit was not always enough;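 note: plate controls were DMSO wells with GST-MLLE for no effect and wells lacking GST-MLLE protein for full effect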
eIF4H FP inh: inhibitors of RNA binding by human eIF4H; AID 2012; inhibition, % at 35 µM; eIF4H fluorescence polarization binding assay; 290,000 compounds, 0.94% hits; Q15056;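 note: calls also rest on retests at 20 µM and on dose response follow-up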
Efflux pump mplx: blocks antifungal efflux pumps in multiplex yeast assay. S. cerevisiae Candida pump triplex, Nile Red efflux. inhibition, % at 10 µM. 330,000 compounds, 0.44% hits. AID 485275;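 active = plate passing quality check with inhibition over a set limit, or well fluorescence over plate mean plus 4 SD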;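 note: Nile Red retained in pooled yeast measured as flow cytometry median fluorescence; 0% = buffer negative control and 100% = Enniatin B positive control; higher means more Nile Red kept so more efflux inhibition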
ALR inh: human ALR oxidase inhibition via reduced H2O2; 290,000 compounds, 3.8% hits; purified ALR, DTT oxidation, H2O2 HRP-luminol luminescence; P55789; inhibition, % (no concentration beside the values);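 active = mean replicate inhibition above about 79%, with every replicate also reaching it, limit read from the data; inconclusive = only one of the two criteria met; inactive = mean below limit and not every replicate reaching it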
Target sequence (P55789 whole entry, looked up): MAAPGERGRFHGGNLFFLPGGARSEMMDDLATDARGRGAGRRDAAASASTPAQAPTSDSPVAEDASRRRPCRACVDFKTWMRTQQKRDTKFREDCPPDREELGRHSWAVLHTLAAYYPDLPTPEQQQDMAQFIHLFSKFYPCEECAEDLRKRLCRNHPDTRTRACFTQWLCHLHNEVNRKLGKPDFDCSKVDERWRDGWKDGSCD
UBC9 SUMO inh: inhibitors of human SUMOylation (UBC9). inhibition, % at 35 µM. P63279. AID 2006. HTRF SUMOylation assay, SAE1/SAE2 + UBC9, in vitro. 290,000 compounds, 0.36% hits; in the data active = inhibition above about 50%, passing the limit was not always enough; inconclusive = no clear call, values can overlap the other calls
PABP FP inh: blocks human PABP binding to poly(A) RNA. inhibition, % at 35 µM. fluorescence polarization. 290,000 compounds, 1% hits. P11940;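 note: calls also rest on retests at 20 µM and on dose response follow-up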
* marks the source's active call; other numbers are inactive results. Unless noted, the rule behind the calls is not given here.

CNC(=O)[C@H]1O[C@@H](n2cnc3c(NCc4cccc(I)c4)ncnc32)[C@H](O)[C@@H]1O was read as PABP1 MLLE inh 10, Efflux pump mplx 0 and ALR inh 82*.
`Cc1ccc(Cl)cc1N1C(=O)CC(Sc2ncccn2)C1=O` (stereo unspecified) gave PABP1 MLLE inh 42*, eIF4H FP inh -4, Efflux pump mplx 0, ALR inh -2, UBC9 SUMO inh 6 and PABP FP inh -6.
Screening O=C(C#Cc1ccccc1)Nc1cccc(F)c1 returned PABP1 MLLE inh -1, eIF4H FP inh -7, Efflux pump mplx 0, ALR inh 97*, UBC9 SUMO inh -10 and PABP FP inh -5.
For COc1ccc(NC2CCCN(C(=O)COc3ccc(C)cc3)C2)cc1 (stereo unspecified) the results were PABP1 MLLE inh 4, eIF4H FP inh 1, Efflux pump mplx 0, ALR inh 90*, UBC9 SUMO inh -15 and PABP FP inh -9.
COc1cc(CNc2ccc(N3CCCCC3)cc2)ccc1OCC(=O)NC(C)(C)C was read as PABP1 MLLE inh 14, eIF4H FP inh -10, Efflux pump mplx 0, ALR inh 99*, UBC9 SUMO inh 4 and PABP FP inh -8.
Screening CC(=O)N=Cc1c(C)c(C#N)c(=O)n(C)c1O returned PABP1 MLLE inh 13, eIF4H FP inh inconclusive, Efflux pump mplx 0, UBC9 SUMO inh 33 and PABP FP inh -10.
Screening COc1ccc(CNC(=O)c2cccc(N(C)C)c2)cc1 returned PABP1 MLLE inh 14, eIF4H FP inh 8, Efflux pump mplx 0, ALR inh 83*, UBC9 SUMO inh 15 and PABP FP inh 1.
`O=C(O)c1ccc(/C=N/n2cc(-c3ccccc3)[nH]c2=S)cc1` gave PABP1 MLLE inh 23, eIF4H FP inh 14, Efflux pump mplx 0, ALR inh 99*, UBC9 SUMO inh 9 and PABP FP inh 9.
S=c1[nH]nc(CSCc2ccccc2Cl)n1-c1ccccc1 was read as PABP1 MLLE inh -3, eIF4H FP inh -7, Efflux pump mplx 0, ALR inh 94*, UBC9 SUMO inh -3 and PABP FP inh -3.
O=C(CCl)Nc1cccc2ncccc12 was read as PABP1 MLLE inh 14, eIF4H FP inh 104*, Efflux pump mplx 0, ALR inh -39, UBC9 SUMO inh 35 and PABP FP inh 31*.
For O=C(O)c1cccc(CN2C(=O)SC(Nc3ccccc3)C2=O)c1 (stereo unspecified) the results were PABP1 MLLE inh 28, eIF4H FP inh 7, Efflux pump mplx 0, ALR inh 22, UBC9 SUMO inh 24 and PABP FP inh 5.
O=C(NC(=S)N1CCCc2ccccc21)c1ccc(Cl)cc1 was read as PABP1 MLLE inh 5, eIF4H FP inh 5, Efflux pump mplx 0, ALR inh 51, UBC9 SUMO inh 15 and PABP FP inh 0.
Screening O=C(O)c1cc(Cl)c(Cl)cc1C(=O)Nc1cccc2cccnc12 returned PABP1 MLLE inh 11, eIF4H FP inh 74, Efflux pump mplx 0, ALR inh 4, UBC9 SUMO inh 76* and PABP FP inh 5.
Screening CN(C)c1cccc(C(=O)Nc2ccc(N3CCOCC3)cc2)c1 returned PABP1 MLLE inh -16, eIF4H FP inh -6, Efflux pump mplx 0, ALR inh 91*, UBC9 SUMO inh 5 and PABP FP inh 3.
For NC(=O)c1cc2c3ccccc3ccn2c1-c1ccccc1 the results were PABP1 MLLE inh 46*, eIF4H FP inh inconclusive, Efflux pump mplx 0, ALR inh 3, UBC9 SUMO inh 27 and PABP FP inh inconclusive.
CC(Nc1ccc2c(c1)OCCO2)C(=O)N1c2ccccc2CC1C (stereo unspecified) was read as PABP1 MLLE inh 10, eIF4H FP inh 0, Efflux pump mplx 0, ALR inh 98*, UBC9 SUMO inh -9 and PABP FP inh 15.
For Cc1ccc(OCCOC(=O)c2cccc(S(=O)(=O)N3CC(C)OC(C)C3)c2)cc1 (stereo unspecified) the results were PABP1 MLLE inh 8, Efflux pump mplx 0 and ALR inh 3.
Screening NC(=O)c1ccc[n+]([C@H]2O[C@@H](COP(=O)([O-])OP(=O)(O)OC[C@H]3O[C@@H](n4cnc5c(N)ncnc54)[C@H](O)[C@@H]3O)[C@H](O)[C@@H]2O)c1 returned PABP1 MLLE inh -2 and Efflux pump mplx 0.
CCOc1ccc(C2=CSC3=NCCN23)cc1Cl was read as PABP1 MLLE inh -26, eIF4H FP inh -2, Efflux pump mplx 0, ALR inh 4, UBC9 SUMO inh -13 and PABP FP inh -40.
For COc1ccc(OCCOc2ccc(/C=C3\C(=N)N4N=C(C)SC4=NC3=O)cc2)cc1 the results were PABP1 MLLE inh -23, Efflux pump mplx 0 and ALR inh 7.
For N#CCSc1nnc(CNc2ccc(F)cc2)o1 the results were PABP1 MLLE inh 48*, eIF4H FP inh 111*, Efflux pump mplx 0, UBC9 SUMO inh 34 and PABP FP inh 53*.
Screening CCOC(=O)C1CCN(Cc2c(F)cccc2Cl)CC1 returned PABP1 MLLE inh -10, eIF4H FP inh -14, Efflux pump mplx 0, ALR inh 98*, UBC9 SUMO inh -7 and PABP FP inh 4.
Screening Cc1ccccc1CSCC(=O)Nc1ccccc1-c1ccccc1 returned PABP1 MLLE inh -8, eIF4H FP inh -5, Efflux pump mplx 0, ALR inh -23, UBC9 SUMO inh -8 and PABP FP inh 3.
For Cc1csc(Nc2ccccc2)n1 the results were PABP1 MLLE inh -9, eIF4H FP inh -3, Efflux pump mplx 0, ALR inh 98*, UBC9 SUMO inh 7 and PABP FP inh 6.
Screening COc1cc(/C=N/Nc2ccccc2[N+](=O)[O-])cc(OC)c1O returned PABP1 MLLE inh 11, eIF4H FP inh -7, Efflux pump mplx 0, ALR inh 74, UBC9 SUMO inh -21 and PABP FP inh 5.
Screening Cc1ccccc1NC(=O)c1sc2nc3c(c(-c4ccco4)c2c1N)CCC3 returned PABP1 MLLE inh 14, eIF4H FP inh 88*, Efflux pump mplx 0, ALR inh 30, UBC9 SUMO inh 39 and PABP FP inh 58*.
`CC(O)(c1ccc(F)c(F)c1)c1nc(-c2ccc(S(C)(=O)=O)cc2)cs1` (stereo unspecified) gave PABP1 MLLE inh 18.
Clc1ccc(CNc2ccc(CNc3ncn[nH]3)cc2)c(Cl)c1 was read as PABP1 MLLE inh -4, eIF4H FP inh -3, Efflux pump mplx 0, ALR inh 9, UBC9 SUMO inh 6 and PABP FP inh -4.

Bioassay records (PubChem BioAssay)
